Bioassay records (PubChem BioAssay)
Sampled rows, rich in hits. Any-hit rate of the full collection: about 18%.
TDP1 cell noCPT – qHTS for Inhibitors of human tyrosyl-DNA phosphodiesterase 1 (TDP1): qHTS in cells in absence of CPT | DT40 Tdp1-/- hTDP1 cells, no CPT, ATP luminescence, 48 h | Potency, µM (top dose mostly 46.2 µM), hits mostly inhibitors | 420,000 tested, 15% active; further: nearly all actives have a fitted effect of over 55% in size
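Growth kinetics read by CellTiter-Glo luminescence after ≥48 hr at 37 °C. Cells: DT40 Tdp1-/- stably carrying human TDP1, 400 per well, compound exposure in the absence of CPT (DMSO vehicle).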
TDP1 block – TDP1 (human) enzyme inhibition; recombinant TDP1, AlphaScreen DNA substrate cleavage; Potency, µM (series often up to 130 µM), hits mostly inhibitors; 350,000 tested, 0.28% active; further: nearly all actives have a fitted effect of over 40% in size
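Steps: enzyme plus compound, 15 min RT; add biotin/phosphotyrosine-FITC oligonucleotide (15 nM final), react 5 min; add donor/acceptor beads (10 ug/ml final), 10 min; read AlphaScreen. Tdp1 at 1 nM final.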
IL-1B inflam inh – inflammasome signaling inhibition, IL-1 beta readout; THP-1 LPS/ATP IL-1B secretion, AlphaLISA, 16 h; active compounds read low; activity change, % at 57.5 µM; 360,000 tested, 4.7% active; AID 743279; in the data active means activity change below about -50%; inconclusive means mostly about -30% to -49%
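Secreted IL-1B measured by AlphaLISA bead assay after 16 h compound exposure of THP-1 cells; compounds (final up to 57.5 uM) added 1 h before LPS (250 ng/mL) and ATP (1.25 mM) stimulation; lower signal means less secretion.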
TDP1 cell CPT – growth inhibition of DT40 Tdp1-/-;hTDP1 cells with camptothecin (screen for TDP1 inhibitors); chicken DT40 Tdp1-/-;hTDP1 cells + 20 nM CPT, ATP luminescence, 48 h; Potency, µM (titrated, usually from 46.2 µM), most hits filed as inhibitors; 420,000 tested, 12% active; further: nearly all actives have a fitted effect of over 55% in size
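Chicken DT40 Tdp1-/- cells stably complemented with human TDP1 were seeded at 400 cells/well in medium containing 20 nM camptothecin, exposed to pin-transferred compounds, and grown at 37 °C for at least 48 hr. Viability was read as ATP luminescence.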
Six1-Eya2 blk – inhibitors of human Six1/Eya2 interaction; Q15475+O00167; AlphaScreen GST-Six1/His-Eya2 binding, biochemical; active compounds read low; activity change, % (no concentration beside the values); 360,000 tested, 0.56% active; AID 651725; in the data active means activity change below about -65%; inconclusive means mostly about -30% to -63%
Target sequence (O00167 whole entry, looked up): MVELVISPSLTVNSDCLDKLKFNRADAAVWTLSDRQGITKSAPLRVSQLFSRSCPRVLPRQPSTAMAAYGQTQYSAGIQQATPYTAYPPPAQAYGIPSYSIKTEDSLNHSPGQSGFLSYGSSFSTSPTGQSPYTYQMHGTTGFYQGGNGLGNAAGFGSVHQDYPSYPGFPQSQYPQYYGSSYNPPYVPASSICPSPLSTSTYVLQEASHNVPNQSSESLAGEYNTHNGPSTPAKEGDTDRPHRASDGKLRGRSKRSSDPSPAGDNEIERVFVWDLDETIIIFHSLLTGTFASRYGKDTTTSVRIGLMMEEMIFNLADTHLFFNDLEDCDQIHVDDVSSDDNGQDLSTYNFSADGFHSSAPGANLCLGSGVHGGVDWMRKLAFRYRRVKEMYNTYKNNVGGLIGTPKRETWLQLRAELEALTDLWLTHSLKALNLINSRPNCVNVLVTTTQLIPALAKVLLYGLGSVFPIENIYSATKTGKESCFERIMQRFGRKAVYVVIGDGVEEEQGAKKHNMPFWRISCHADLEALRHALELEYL
Target sequence (Q15475 whole entry, looked up): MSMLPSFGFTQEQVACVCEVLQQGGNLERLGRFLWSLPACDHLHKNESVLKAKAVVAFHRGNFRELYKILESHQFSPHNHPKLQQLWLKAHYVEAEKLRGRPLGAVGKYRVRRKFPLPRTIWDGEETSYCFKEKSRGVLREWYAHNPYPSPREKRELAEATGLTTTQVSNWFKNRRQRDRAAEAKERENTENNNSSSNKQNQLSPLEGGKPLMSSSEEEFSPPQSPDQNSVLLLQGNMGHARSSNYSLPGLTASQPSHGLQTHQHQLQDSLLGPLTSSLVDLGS
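GST-Six1 + His-Eya2 (5X stock: 250/500 nM); Tris pH 8.0, 300 mM NaCl, 0.05% BSA, 0.02% Tween 20; GSH donor/Ni acceptor beads; 1 h 37 °C dark; AlphaScreen readout.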
CtBP-E1A inh – CtBP/E1A binding inhibition; AlphaScreen GST-E1A/His-CtBP binding, 1536-well; active compounds read low; activity change, % (concentration not given with the values); 340,000 tested, 0.49% active; in the data active means activity change below about -65%; inconclusive means mostly about -30% to -63%
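AlphaScreen with 125 nM GST-E1A and 125 nM His-CtBP (5X stocks) in Tris pH 8.0, 300 mM NaCl, BSA, Tween 20, TCEP. Compounds preincubated 2 h at 37 deg C, then glutathione donor/nickel acceptor beads added for 1 h at 37 deg C in dark.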
Of the large screens only hits and unclear results are named; the others gave an inactive call. Unless noted, the call rests on the fitted dose curve; in most records, active means well fitted curve in the direction sought with a large enough effect; inconclusive means small, poorly fitted or top-dose-only effect, or another doubt; inactive means no such curve, though single readings can be large; an effect the other way counts as inactive or inconclusive.

O=C(Nc1nc2ccccc2n1CCOc1ccccc1Cl)c1ccccc1	TDP1 cell noCPT inconclusive, TDP1 cell CPT inconclusive (no result: IL-1B inflam inh, Six1-Eya2 blk, CtBP-E1A inh)
CC(=O)NCCNc1nc(NCc2ccccc2)nc2ccsc12	TDP1 cell noCPT inconclusive, TDP1 cell CPT inconclusive (no result: TDP1 block)
CCOc1ccc(Nc2nc(NCC3CCCO3)c3ccccc3n2)cc1 (stereo not given)	TDP1 cell noCPT 2.9µM, IL-1B inflam inh -98, TDP1 cell CPT 26µM
N#CCCn1cc(C(=O)NCc2ccccc2)c(-c2cccs2)n1	none
CCCOc1ccc(Cc2c(Cl)nc(SC)nc2N(C)C)cc1	TDP1 cell noCPT 14.6µM, TDP1 cell CPT inconclusive
CCC/C(O)=C1\C(=O)CC(C)(C)CC1=NCc1ccccc1	TDP1 cell noCPT inconclusive
C=CCNC(=O)c1cn(CC)c2cc(N3CCN(C(=O)c4ccco4)CC3)c(F)cc2c1=O	TDP1 cell noCPT 15µM, TDP1 cell CPT 23µM, Six1-Eya2 blk inconclusive (no result: CtBP-E1A inh)
O=C(CCCCCn1c(SCC(=O)c2ccccc2)nc2ccccc2c1=O)NCc1ccco1	TDP1 cell noCPT 21µM, TDP1 cell CPT 8.2µM
O=C(NCc1ccccc1)c1csc2c1CCCCC2	none
CC1=Cc2ccccc2C(C#N)N1C(=O)c1ccccc1 (stereo not given)	TDP1 cell noCPT 18µM, TDP1 cell CPT 21µM
O=C(Oc1ccccc1)N1CCC2(CC1)CN(c1ccncc1)C2	TDP1 cell noCPT 10.3µM, TDP1 cell CPT 13µM (no result: TDP1 block, IL-1B inflam inh, Six1-Eya2 blk, CtBP-E1A inh)
CCCCCCCN1C(N(C)C)=NC[C@@H]1Cc1ccccc1	TDP1 cell noCPT 9.2µM, IL-1B inflam inh inconclusive, TDP1 cell CPT 11.6µM
O=C1c2ccccc2CCC12OC2c1ccncc1 (stereo not given)	TDP1 cell noCPT 2.9µM (no result: TDP1 block)
COc1ccc(S(=O)(=O)N(CCc2ccccc2)CC(=O)NCc2ccccc2)cc1OC	TDP1 cell noCPT inconclusive, TDP1 cell CPT 16µM (no result: IL-1B inflam inh, Six1-Eya2 blk, CtBP-E1A inh)
Cc1ccc(OCC(=O)Nc2ccc3c(c2)ncn3C)cc1	none (no result: TDP1 block)
COc1ccc(Cl)cc1-n1nnc(-c2nsc(NC(=O)c3ccccc3Cl)n2)c1C	none (no result: IL-1B inflam inh, Six1-Eya2 blk, CtBP-E1A inh)
O=C(Nc1nc2ccccc2s1)c1ccc([N+](=O)[O-])o1	TDP1 cell noCPT 8.2µM, IL-1B inflam inh -67.8, TDP1 cell CPT 14.6µM (no result: TDP1 block, CtBP-E1A inh)
COC(=O)C1CCCN1S(=O)(=O)c1ccc2ccccc2c1 (stereo not given)	TDP1 cell noCPT 21µM, TDP1 cell CPT inconclusive
CCN(C(=O)CSc1nnc(COc2ccccc2F)n1N)c1c(N)n(Cc2ccccc2)c(=O)[nH]c1=O	none (no result: TDP1 block, CtBP-E1A inh)
CC(C)Oc1ccc(C(=O)N2CCN(C(=O)c3ccco3)CC2)cc1	none
CC1C/C(=C\c2cccnc2)C(=O)/C(=C/c2cccnc2)C1 (stereo not given)	TDP1 cell noCPT 0.73µM, IL-1B inflam inh -101, TDP1 cell CPT 0.82µM
